According to PubChem BioAssay (NCI):
Compounds without any hit were thinned out: in the full panel of roughly 83,000, 20% have a hit.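 Activity criterion: percent growth below 10, measured after cells in 96-well plates were exposed to a single compound concentration for 48 hours.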 A number with no mark means an inactive call. Calls of active or inactive are those of the source.

system: NCI-H23 lung; assay: NCI-60 one-dose screen, 48 h (100 = growth as untreated, 0 = no growth, -100 = all killed); conditions: 10 µM unless noted

| SMILES | growth |
| --- | --- |
| NC(N)=N/N=C(/c1ccccc1)c1ccc(Cl)cc1 | 83.9% |
| O=C(Nc1nc(-c2ccc(Cl)cc2)cs1)c1cc(O)c(O)c(O)c1 | 42.2% |
| CC(=O)Oc1ccc(C2OC(c3ccc4ccccc4c3OC(C)=O)=NN2C(C)=O)c(OC(C)=O)c1 (centres undefined) | 28.8% |
| Fc1ccc(-c2nnc(-c3c(-c4ccc(F)cc4)nc4ncccn34)o2)cc1 | 98.2% |
| COc1ccc(/C=C(\C#N)c2ccccc2)cc1 | 95.7% |
| C=C(C)[C@H]1CC/C(C)=C/CC[C@]2(C)O[C@H]2CC/C(C=O)=C\C1O (some centres undefined) | 112% |
| O=c1ccn(C2OC(CO)C(O)C2F)c(=O)[nH]1 (centres undefined) | 90.5% |
| COc1cccc(-c2nnc(N)o2)c1 | 101% |
| O=c1cc(-c2cccnc2)oc2c1ccc1ccccc12 | 69.9% |
| COc1ccc(-c2cn(-c3ccccc3)c(-c3ccccc3)n2)cc1OC | 75.7% |
| COc1cc(Oc2cc(-c3cccnc3)ccc2NC(=O)Nc2ccc(F)cc2F)cc(OC)c1OC | 99% |
| ClC1=C(Cl)C(Cl)=C(Cl)C1=C/C=C/c1ccccc1 | -45.9% (active) |
| CNc1ccc(CSc2ccc(Cl)cc2)cc1 | 108% |
| C/C(=C\CCc1ccoc1)CC/C=C(\C)CCCN1CCC(CO)CC1 | 74.8% |
| Oc1ccc(Cc2ccc(O)c(C3CC(c4ccc(Cl)cc4)=NN3)c2)cc1C1CC(c2ccc(Cl)cc2)=NN1 (centres undefined) | 17.4% |
| CSc1nc2c(c(=O)n1C)C(c1ccccc1)C1=C(N2)/C(=C/c2ccccc2)CCC1 (centres undefined) | 54.8% |
| CCCc1nn(C)c2c(=O)[nH]c(-c3cc(S(=O)(=O)N4CCN(C)CC4)ccc3OCC)nc12 | 99% |
| O=C(/C(=N/O)S(=O)(=O)c1ccccc1)c1cccs1 | 94.2% |
| Cc1ccccc1-c1cc(Cc2ccccc2O)c(=O)[nH]n1 | 103% |

| SMILES | growth |
| --- | --- |
| O=C(CSc1nc2c(n1Nc1ccccc1)-c1ccccc1SC2)Nc1nc(-c2ccc(Cl)cc2)cs1 | 53% |
| CCOc1cc(C(C)(C)C)ccc1C1=N[C@H](c2ccc(Cl)cc2)[C@H](c2ccc(Cl)cc2)N1C(=O)N1CCN(CC#Cc2cccc3c2CN([C@@H]2CCC(=O)NC2=O)C3=O)CC1 | 77% |
| Nc1ccc(S(=O)(=O)Nc2ncccn2)cc1 | 114% |
| CC(=O)n1c2ccccc2c2ccccc21 | 93.7% |
| O=C1C(Cl)=C(N=Nc2c(Cl)c(O)c3ccccc3c2O)C(=O)c2ccccc21 | 68.2% |
| NC(N)=NN=c1c(=O)c2ccccc2c1=O | 58% |
| O=C(Nc1ccccc1Cl)c1cnc2ccc(C3CCNCC3)cn12 | 95% |
| CC12CCC3C(CCC4CC(=O)/C(=C\O)CC43C)C1CCC(=O)O2 (centres undefined) | 98.8% |
| Oc1[nH]c2ccc(Cl)cc2c1/C=c1/ccc2c(c1)N=C(c1ccc(C(F)(F)F)cc1)N=2 | 67.2% |
| O=C(c1ccccc1)c1ccccc1Cl | 100% |
| N#Cc1c(N2CCOCC2)nc2sc3cc(Cl)ccc3n2c1=N | 88.2% |
| O=C1CCCN1C1CCN(Cc2cc3ccccc3[nH]c2=O)c2ccccc21 (centres undefined) | 82.7% |
| CN(C)c1ccc(/C=C(\C#N)c2nc3ccccc3c(=O)[nH]2)cc1 | 70.2% |
| CCn1c2ccccc2c2ccc(C(C)=O)cc21 | 101% |
| Clc1cccc(Cc2cn3cc(-c4ccccc4)nc3s2)c1 | 62.6% |
| COc1cc(C2NC(c3ccc(Cl)cc3)C(C)C(=NC(=O)c3cnccn3)C2C)cc(OC)c1OC (centres undefined) | 90.7% |
| COc1ccc(C2=NN(C(=O)c3cc(OC)c(OC)c(OC)c3)C(c3ccc(C#N)cc3)C2)cc1OC (centres undefined) | 43.2% |
| CCc1[nH]nc(-c2ccc(OC)cc2)c1-c1ccccc1OCCN(CC)CC | 91.4% |

system: NCI-H226 lung; assay: as above; conditions: 10 µM unless noted

| SMILES | growth |
| --- | --- |
| NC(N)=N/N=C(/c1ccccc1)c1ccc(Cl)cc1 | 88.8% |
| O=C(Nc1nc(-c2ccc(Cl)cc2)cs1)c1cc(O)c(O)c(O)c1 | 74.9% |
| CC(=O)Oc1ccc(C2OC(c3ccc4ccccc4c3OC(C)=O)=NN2C(C)=O)c(OC(C)=O)c1 (centres undefined) | 15.7% |
| Fc1ccc(-c2nnc(-c3c(-c4ccc(F)cc4)nc4ncccn34)o2)cc1 | 113% |
| COc1ccc(/C=C(\C#N)c2ccccc2)cc1 | 89.6% |
| C=C(C)[C@H]1CC/C(C)=C/CC[C@]2(C)O[C@H]2CC/C(C=O)=C\C1O (some centres undefined) | 106% |
| O=c1ccn(C2OC(CO)C(O)C2F)c(=O)[nH]1 (centres undefined) | 101% |
| COc1cccc(-c2nnc(N)o2)c1 | 103% |
| O=c1cc(-c2cccnc2)oc2c1ccc1ccccc12 | 91.5% |
| COc1ccc(-c2cn(-c3ccccc3)c(-c3ccccc3)n2)cc1OC | 62.4% |
| COc1cc(Oc2cc(-c3cccnc3)ccc2NC(=O)Nc2ccc(F)cc2F)cc(OC)c1OC | 97% |
| ClC1=C(Cl)C(Cl)=C(Cl)C1=C/C=C/c1ccccc1 | -70.5% (active) |
| CNc1ccc(CSc2ccc(Cl)cc2)cc1 | 84.6% |
| C/C(=C\CCc1ccoc1)CC/C=C(\C)CCCN1CCC(CO)CC1 | 74.9% |
| Oc1ccc(Cc2ccc(O)c(C3CC(c4ccc(Cl)cc4)=NN3)c2)cc1C1CC(c2ccc(Cl)cc2)=NN1 (centres undefined) | 53.6% |
| CSc1nc2c(c(=O)n1C)C(c1ccccc1)C1=C(N2)/C(=C/c2ccccc2)CCC1 (centres undefined) | 74.1% |
| CCCc1nn(C)c2c(=O)[nH]c(-c3cc(S(=O)(=O)N4CCN(C)CC4)ccc3OCC)nc12 | 102% |
| O=C(/C(=N/O)S(=O)(=O)c1ccccc1)c1cccs1 | 102% |
| Cc1ccccc1-c1cc(Cc2ccccc2O)c(=O)[nH]n1 | 85.8% |

| SMILES | growth |
| --- | --- |
| O=C(CSc1nc2c(n1Nc1ccccc1)-c1ccccc1SC2)Nc1nc(-c2ccc(Cl)cc2)cs1 | 92% |
| CCOc1cc(C(C)(C)C)ccc1C1=N[C@H](c2ccc(Cl)cc2)[C@H](c2ccc(Cl)cc2)N1C(=O)N1CCN(CC#Cc2cccc3c2CN([C@@H]2CCC(=O)NC2=O)C3=O)CC1 | -17.3% (active) |
| Nc1ccc(S(=O)(=O)Nc2ncccn2)cc1 | 100% |
| CC(=O)n1c2ccccc2c2ccccc21 | 115% |
| O=C1C(Cl)=C(N=Nc2c(Cl)c(O)c3ccccc3c2O)C(=O)c2ccccc21 | 90.1% |
| NC(N)=NN=c1c(=O)c2ccccc2c1=O | 94.6% |
| O=C(Nc1ccccc1Cl)c1cnc2ccc(C3CCNCC3)cn12 | 65% |
| CC12CCC3C(CCC4CC(=O)/C(=C\O)CC43C)C1CCC(=O)O2 (centres undefined) | 113% |
| Oc1[nH]c2ccc(Cl)cc2c1/C=c1/ccc2c(c1)N=C(c1ccc(C(F)(F)F)cc1)N=2 | 88.7% |
| O=C(c1ccccc1)c1ccccc1Cl | 105% |
| N#Cc1c(N2CCOCC2)nc2sc3cc(Cl)ccc3n2c1=N | 88.3% |
| O=C1CCCN1C1CCN(Cc2cc3ccccc3[nH]c2=O)c2ccccc21 (centres undefined) | 78.3% |
| CN(C)c1ccc(/C=C(\C#N)c2nc3ccccc3c(=O)[nH]2)cc1 | 74.1% |
| CCn1c2ccccc2c2ccc(C(C)=O)cc21 | 91.8% |
| Clc1cccc(Cc2cn3cc(-c4ccccc4)nc3s2)c1 | 73% |
| COc1cc(C2NC(c3ccc(Cl)cc3)C(C)C(=NC(=O)c3cnccn3)C2C)cc(OC)c1OC (centres undefined) | 102% |
| COc1ccc(C2=NN(C(=O)c3cc(OC)c(OC)c(OC)c3)C(c3ccc(C#N)cc3)C2)cc1OC (centres undefined) | 52.4% |
| CCc1[nH]nc(-c2ccc(OC)cc2)c1-c1ccccc1OCCN(CC)CC | 94.9% |
